From PubChem BioAssay
A selection: hits, their analogues and other compounds. The true share with any hit is near 3.9%.
NSD2 inh – blocks human histone methyltransferase NSD2; NSD2 peptide methylation, AlphaScreen, 120 min; O96028; AID 743445; inhibition, % at 12.5 µM; 310,000 tested, 0.54% active; in the data active = inhibition above about 50%
Target sequence (O96028 whole entry, looked up): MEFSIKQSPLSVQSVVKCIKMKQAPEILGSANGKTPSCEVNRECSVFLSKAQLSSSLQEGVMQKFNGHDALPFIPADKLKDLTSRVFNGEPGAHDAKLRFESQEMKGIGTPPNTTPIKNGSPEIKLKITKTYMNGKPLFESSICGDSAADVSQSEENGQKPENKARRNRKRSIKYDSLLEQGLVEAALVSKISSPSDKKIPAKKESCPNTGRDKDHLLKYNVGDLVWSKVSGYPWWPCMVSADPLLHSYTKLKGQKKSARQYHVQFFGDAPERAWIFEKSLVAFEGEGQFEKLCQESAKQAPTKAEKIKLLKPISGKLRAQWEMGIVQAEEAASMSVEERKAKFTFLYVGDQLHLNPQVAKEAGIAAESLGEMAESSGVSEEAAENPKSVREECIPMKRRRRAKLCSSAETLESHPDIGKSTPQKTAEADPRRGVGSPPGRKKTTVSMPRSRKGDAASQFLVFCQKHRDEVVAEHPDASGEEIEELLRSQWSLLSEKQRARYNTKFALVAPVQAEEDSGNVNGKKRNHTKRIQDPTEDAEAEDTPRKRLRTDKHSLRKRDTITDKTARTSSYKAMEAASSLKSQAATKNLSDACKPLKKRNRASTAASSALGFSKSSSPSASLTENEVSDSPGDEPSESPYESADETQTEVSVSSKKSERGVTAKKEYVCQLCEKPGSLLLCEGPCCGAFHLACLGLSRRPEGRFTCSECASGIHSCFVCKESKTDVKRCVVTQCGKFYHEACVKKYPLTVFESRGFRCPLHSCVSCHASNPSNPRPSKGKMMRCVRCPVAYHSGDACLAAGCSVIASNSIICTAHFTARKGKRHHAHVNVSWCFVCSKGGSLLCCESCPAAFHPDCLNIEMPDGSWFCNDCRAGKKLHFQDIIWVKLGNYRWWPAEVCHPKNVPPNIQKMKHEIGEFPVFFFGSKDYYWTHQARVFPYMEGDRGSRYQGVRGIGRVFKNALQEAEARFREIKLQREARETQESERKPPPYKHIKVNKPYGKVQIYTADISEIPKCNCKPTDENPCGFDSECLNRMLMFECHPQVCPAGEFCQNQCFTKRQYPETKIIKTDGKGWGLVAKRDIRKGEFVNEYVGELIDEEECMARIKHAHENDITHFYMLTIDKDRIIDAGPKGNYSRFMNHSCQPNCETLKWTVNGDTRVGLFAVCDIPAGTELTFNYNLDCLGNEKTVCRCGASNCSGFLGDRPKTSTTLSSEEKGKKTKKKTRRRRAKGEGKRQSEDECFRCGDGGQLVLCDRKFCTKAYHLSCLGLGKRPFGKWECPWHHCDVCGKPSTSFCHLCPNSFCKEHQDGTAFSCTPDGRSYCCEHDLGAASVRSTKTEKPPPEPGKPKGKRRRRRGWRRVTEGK
ALR H2O2 inh – inhibitors of human sulfhydryl oxidase ALR; 290,000 tested, 3.8% active; inhibition, % (test concentration not listed); purified ALR, DTT oxidation, H2O2 HRP-luminol luminescence; AID 485317;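 active = mean replicate inhibition above about 79%, with every replicate also reaching it, limit read from the data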
CDK5 p35 inh – blocks human CDK5/p35 kinase activity. Recombinant CDK5/p35, ADP-Glo luminescence, 60 min. inhibition, % at 10 µM. 330,000 tested, 0.01% active. Q00535+Q15078;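 active = highest replicate inhibition of at least 50% and at least 75% of replicates reaching 50%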
N-glyco inh – N-linked glycosylation inhibition; D54 ERlucT glycosylation luciferase reporter, 24 h; percent of 100 nM tunicamycin response; reporter increase, % at 12.5 µM; 360,000 tested, 0.23% active;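 active = mean luciferase reporter signal, scaled so untreated is 0 and the glycosylation-blocking control 100, at or above a set limit in every replicate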;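 note: luciferase carries N-glycosylation sites so blocking glycosylation raises the light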
Mot1-301 SUMO – blocks SUMOylation pathway, rescuing yeast Mot1-301 growth. AID 2716. S. cerevisiae Mot1-301 growth rescue, ATP luminescence, 38.5C; percent above DMSO median, 100 means doubled. growth rescue, % at 18.8 µM. 320,000 tested, 1% active;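 active = every valid replicate shows activation above 250% relative to neutral control wells; inactive = the rest, any valid replicate at or below 250%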
Casp6 inh – inhibitors of human caspase-6 | inhibition, % at 12.5 µM | 350,000 tested, 0.53% active | purified caspase-6, Z-VEID-R110 cleavage fluorescence;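 active = mean inhibition across replicates at least about 35%, with every replicate also reaching that limit, limit read from the data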
Hits are given with their value; 0 = inactive; - = no result shown.

SMILES	NSD2 inh	ALR H2O2 inh	CDK5 p35 inh	N-glyco inh	Mot1-301 SUMO	Casp6 inh
COc1ccc(NC(=O)CSc2ccc(F)cc2)cc1S(=O)(=O)N1CCCCC1	0	0	0	0	0	-
CCNc1ccc(N=Nc2c(C)n(C)n(-c3ccccc3)c2=O)cc1	0	99	0	0	0	0
CSC1=C(C#N)C(=O)NC(c2ccccc2O)S1 (centres undefined)	0	98	0	0	0	0
CS/C(=N\S(=O)(=O)c1ccccc1)c1ccccc1	0	0	0	0	0	0
CC1=NN(C(N)=S)C(=O)C1N=Nc1ccc(C)cc1C (centres undefined)	0	94	-	-	0	-
COc1ccccc1C(=O)OCC(=O)Nc1cc(S(=O)(=O)N2CCOCC2)ccc1N1CCCC1	0	0	0	0	407.2	0
Cc1cc(=O)[nH]c(N/N=C/c2ccc(O)c(O)c2)n1	0	99	0	0	0	0
COc1ccc2c3c([nH]c2c1)[C@@H](CO)N(C(=O)c1cccnc1)CC31CCN(C(=O)Nc2cccc(F)c2)CC1	-	-	-	-	-	0
O=C(CN1C(=O)NC2(CCCC2)C1=O)Nc1cc(Cl)ccc1N1CCCC1	0	87.4	0	0	0	0
CC(=O)c1c(C)[nH]c(C(=O)CSc2nnc(-c3cccs3)n2Cc2ccccc2)c1C	0	0	0	0	0	-
Cc1nc(NC(=O)c2ccccc2)sc1-c1csc(Nc2ccc(Cl)cc2Cl)n1	-	86.9	-	-	0	-
COc1cccc(C(=O)Nc2ccc3c(c2)OC[C@H](C)N(C(C)=O)C[C@H](C)[C@@H](OC)CN(C)C3=O)c1	-	-	-	-	-	0
O=C(C[C@H]1CC[C@@H]2[C@H](COC[C@@H](O)CN2C(=O)C2CCOCC2)O1)NCc1ccncc1	-	-	-	-	-	0
COc1cc(/C=N/N(C)c2ccccc2)cc(Cl)c1O	0	99	0	0	0	-
O=C(N/N=C\c1ccc([N+](=O)[O-])o1)c1cncc(Br)c1	0	0	0	0	0	39
C[C@H](CO)N1C[C@H](C)[C@H](CN(C)CC2CC2)Oc2cc(C#Cc3ccccc3F)ccc2S1(=O)=O	-	-	-	-	-	0
O=C(Cc1ccccc1)NNC(=S)Nc1ccc(Cl)cc1	0	0	0	0	0	0
COCCNC(=O)[C@@H]1[C@@H](CO)[C@@H]2Cn3c(ccc(-c4ccccc4F)c3=O)[C@H]1N2S(C)(=O)=O	-	-	-	-	-	0
CCOC(=O)C(=O)Cc1cccnn1	0	-	0	0	-	44
Cc1cccc(-c2nc(CSCC(=O)N3CCN(Cc4ccc5c(c4)OCO5)CC3)c(C)o2)c1	0	98.4	0	0	0	-
C[C@@H]1CCCCO[C@H](CN(C)C(=O)C2CCCCC2)[C@@H](C)CN([C@H](C)CO)C(=O)c2cc(NC(=O)Nc3ccc(C(F)(F)F)cc3)ccc2O1	-	-	-	-	-	0
CCCC(=O)Nc1ccc2c(c1)C(=O)N(C)[C@H]1CC[C@@H](CC(=O)NCCN3CCCCC3)O[C@H]1CO2	-	-	-	-	-	0
CC(C)C[C@H](NC(=O)c1[nH]cnc1C(=O)Nc1ccc(CNC(=O)OC(C)(C)C)cc1)C(=O)OC(C)(C)C	-	0	0	0	0	0
CCNS(=O)(=O)c1ccc(CCC(=O)N2CCN(c3ccccc3F)CC2)cc1	0	0	0	0	0	0
CCS(=O)(=O)N1CCN=C1SCc1ccc(F)cc1	0	89	0	0	0	0
SMILES	NSD2 inh	ALR H2O2 inh	CDK5 p35 inh	N-glyco inh	Mot1-301 SUMO	Casp6 inh
COc1ccc(C(=O)N2CCCC(Nc3ccc(F)cc3)C2)c(OC)c1 (centres undefined)	0	98	0	0	0	0
COc1ccc(C(=O)C2CCCN(Cc3cnc(N4CCCC4)s3)C2)cc1OC (centres undefined)	0	98	0	0	0	0
CC(C)NC(=O)N(C)C[C@@H]1Oc2ccc(NC(=O)Cc3cn(C)c4ccccc34)cc2C(=O)N([C@@H](C)CO)C[C@H]1C	-	-	-	-	-	0
O=S(=O)(/N=C(/Sc1ccccc1)c1ccccc1)c1ccccc1	0	98	0	0	0	-
CS(=O)(=O)c1cc([N+](=O)[O-])c(Sc2nc3ccccc3[nH]2)c([N+](=O)[O-])c1	0	0	0	0	0	0
CC1=NN(C(N)=S)C(=O)C1N=Nc1c(Br)cc(Br)cc1Br (centres undefined)	0	98	0	0	0	0
N[C@@H](Cc1ccccc1)c1nnc(SCc2ccccc2Cl)o1	0	98.4	0	0	0	-
CCC1CCCCN1C(=O)CSc1nnc(-c2ccc3c(c2)OCCO3)o1 (centres undefined)	0	0	0	0	0	-
c1ccc2sc(SCc3ccc(-c4nnco4)cc3)nc2c1	0	0	0	0	0	-
